Experimental data from article PMC5540273 (PLoS ONE, 2017).

Tests used:
Conditions in all cases: concentration: 1 μM,replicates: in singlicate; n = 1
RIOK1 = system: RIOK1
RIOK2 = system: RIOK2
RIOK3 = system: RIOK3
RIPK1 = system: RIPK1
RIPK2 = system: RIPK2
RIPK4 = system: RIPK4
RIPK5 = system: RIPK5
ROCK1 = system: ROCK1
ROCK2 = system: ROCK2
ROS1 = system: ROS1
[1] = system: RPS6KA4(Kin.Dom.1-N-terminal)
[2] = system: RPS6KA4(Kin.Dom.2-C-terminal)
[3] = system: RPS6KA5(Kin.Dom.1-N-terminal)
[4] = system: RPS6KA5(Kin.Dom.2-C-terminal)
[5] = system: T1, RSK1(Kin.Dom.1-N-terminal)
T1 construct: gene RPS6KA1

[6] = system: T2, RSK1(Kin.Dom.2-C-terminal)
T2 construct: gene RPS6KA1

[7] = system: T3, RSK2(Kin.Dom.1-N-terminal)
T3 construct: gene RPS6KA3

[8] = system: T4, RSK2(Kin.Dom.2-C-terminal)
T4 construct: gene RPS6KA3

[9] = system: T5, RSK3(Kin.Dom.1-N-terminal)
T5 construct: gene RPS6KA2

[10] = system: T6, RSK3(Kin.Dom.2-C-terminal)
T6 construct: gene RPS6KA2
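Also: KINOMEscan kinase panel screen.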

SMILES	%Inh (RIOK1) [%]	%Inh (RIOK2) [%]	%Inh (RIOK3) [%]	%Inh (RIPK1) [%]	%Inh (RIPK2) [%]	%Inh (RIPK4) [%]	%Inh (RIPK5) [%]	%Inh (ROCK1) [%]	%Inh (ROCK2) [%]	%Inh (ROS1) [%]	%Inh [1] [%]	%Inh [2] [%]	%Inh [3] [%]	%Inh [4] [%]	%Inh [5] [%]	%Inh [6] [%]	%Inh [7] [%]	%Inh [8] [%]	%Inh [9] [%]	%Inh [10] [%]
Cc1cc2cn[nH]c2cc1-c1cccc2c(N)c(C(N)=O)nnc12	100	77	73	0	4	84	74	70	68	80	92.6	12	51	2	48	15	58	0	26	2
C[C@@H](Oc1cc(-c2cnn(C3CCNCC3)c2)cnc1N)c1c(Cl)ccc(F)c1Cl	39	0	50	6	32	34	80	5	20	–	0	3	0	0	14	17	13	0	14	20
CCn1c(-c2nonc2N)nc2c(C#CC(C)(C)O)nc(OCCN)cc21.Cl.Cl [GSK902056]	0	8	0	0	0	0	4	18	0	2	0	79	23	38	0	0	10	22	19	0
CCN(CC)CCOc1ccc(Nc2ncc3cc(-c4c(Cl)cccc4Cl)c(=O)n(C)c3n2)cc1 [SB-601273]	35	29	92.3	100	99.7	18	44	25	50	50	0	0	0	36	19	51	45	47	29	0
C[C@H]1Oc2cc(cnc2N)-c2c(nn(C)c2C#N)CN(C)C(=O)c2ccc(F)cc21	0	0	0	12	0	0	89	0	0	98.5	3	0	16	1	0	0	0	0	5	14
Cl.Cl.NC[C@H](CC1CCCCC1)NC(=O)c1cc(Br)c(-c2ccnc3[nH]ccc23)s1 [GSK1581427]	100	66	80	0	0	20	5	100	99.1	17	56	5	50	13	26	64	49	5	38	0
Cc1occc1-c1nc(N)c(OC[C@@H](N)Cc2c[nH]c3ccccc23)cc1-c1cc2c(C)n[nH]c2cn1 [GSK1660450]	87	16	59	0	10	4	0	93.7	82	4	7	0	72	0	26	18	98.1	24	87	0
NC(=O)c1cc(-c2ccccc2)cc2c(C3CCNCC3)c[nH]c12 [GSK301362]	79	20	64	0	7	19	0	40	19	23	16	0	12	4	8	0	0	54	27	0
Cc1ccc2c(-c3ccncc3)c(-c3ccc(F)cc3)nn2c1.Cl [GW461484]	0	0	19	0	55	0	0	14	5	0	18	0	0	15	0	52	0	1	1	0
CCN(CC)CCCCNc1ncc2cc(-c3c(Cl)cccc3Cl)c(NC(=O)NC(C)(C)C)nc2n1	0	6	0	17	54	0	26	0	9	43	0	16	8	0	0	13	0	0	0	14
CN(C)CC(O)COc1ccc(Nc2nccc(-c3cnn4nc(N5CCOCC5)ccc34)n2)cc1 (centres unmarked) [GW767488]	96.6	98.2	98.2	46	0	55	65	93.8	97.9	48	0	53	0	0	23	49	62	1	20	37
Cc1n[nH]c2ccc(-c3cc(OC[C@@H](N)Cc4ccccc4)cnc3-c3ccoc3)cc12.O=C(O)C(F)(F)F.O=C(O)C(F)(F)F [GSK507358]	93	0	72	0	0	0	0	31	33	0	0	0	42	1	4	0	17	0	12	16
CN(C)CCOc1ccc(-c2cc(-c3c[nH]nc3-c3ccccn3)ccn2)cc1 [GW835314]	0	2	8	0	78	16	14	9	18	21	0	17	8	1	0	40	21	16	84	10
O=C(NCCCN1CCOC1=O)c1cnc(NCc2cc(Cl)ccc2Cl)nc1NC1CCCC1	0	0	6	1	0	11	0	0	0	18	10	0	15	8	8	6	2	16	67	13
O=C(NCCNc1ccnc(NCc2ccc(F)cc2)n1)c1cc2ccccc2s1 [GSK1379944]	28	0	17	0	73	5	0	0	0	7	28	0	24	0	11	0	0	18	20	0
Nc1nc(Nc2ccccc2)cc(-c2ccc3c(N)n[nH]c3c2)n1 [GSK2225749]	98.5	54	76	0	0	44	0	–	45	0	0	51	15	17	0	0	20	22	7	4
Cc1cc(C(=O)Nc2ccc(Oc3ccc4nc(NC(=O)C5CC5)cn4n3)cc2)nn1-c1ccccc1	17	0	41	0	24	0	0	0	0	0	20	0	0	6	0	0	0	49	0	6
Cc1ccc(-n2nc(C(C)(C)C)cc2NC(=O)Nc2ccc(OCCN3CCOCC3)c3ccccc23)cc1 [GW839464]	54	0	8	29	0	0	0	0	0	0	23	0	2	18	100	0	0	0	54	4
CNC(=O)c1ccccc1Sc1ccc2c(/C=C/c3ccccn3)n[nH]c2c1	2	0	0	12	22	0	11	5	17	45	0	0	0	0	0	0	0	0	11	6
COc1ccc(C[C@@H](CN)NC(=O)c2cc(Br)c(-c3ccnc4[nH]ccc34)s2)cc1.Cl.Cl [GSK1389063]	89	49	80	0	4	36	28	100	95.2	59	68	59	87	21	42	0	90.8	0	63	15
CC(C)Nc1cc(-c2ccc3c(N)n[nH]c3c2)nc(N)n1 [GSK2221681]	94.1	19	66	0	0	66	0	7	41	5	0	88	0	68	28	0	8	19	18	12
C=CC(=O)Nc1cc2c(Nc3ccc(F)c(Cl)c3)ncnc2cc1OCCCN1CCOCC1 [GW781483]	54	10	46	8	53	26	4	42	0	4	7	3	0	0	0	0	33	24	17	11
Cl.Cl.NC[C@H](Cc1ccc(C(F)(F)F)cc1)NC(=O)c1cc(Br)c(-c2ccnc3[nH]ccc23)s1 [GSK1487252]	35	0	12	0	0	19	0	98.2	99.5	44	41	0	72	21	20	7	56	1	37	0
C[C@@H]1CCN(C(=O)CC#N)C[C@@H]1N(C)c1ncnc2[nH]ccc12	0	0	37	0	0	0	0	–	46	6	–	0	0	0	20	0	0	0	0	100
Cl.Oc1cc(-c2nc(-c3ccccc3)[nH]c2-c2ccncc2)ccc1Cl [SB-386023]	0	5	0	0	78	17	21	1	6	19	0	13	1	0	4	23	0	0	0	0
Cl.Cl.Nc1nc(-c2ccc3c(N)n[nH]c3c2)cc(N2CCCC(NC(=O)c3ccccc3)C2)n1 (centres unmarked) [GSK2286775]	96.5	9	99.3	4	8	39	5	2	30	0	0	0	0	4	20	10	6	0	32	16
CC(C)N1C(=O)Cc2cc(Nc3ncc(C(F)(F)F)c(NCc4cccc(S(C)(=O)=O)c4)n3)ccc21	46	21	88	0	4	42	43	3	0	59	0	24	0	22	21	19	56	2	39	26
